Measurements reported in PubChem BioAssay AID1159580 (chemical genetic matrix, 2015).
The whole screen tested about 5,500 compounds, of which about 2,000 (36%) were called active. Roughly 18% stayed inconclusive and do not appear here. No stated cut-off is given here; in the data, active means normalized growth mostly below about 0.91 (no sharp cut-off); inconclusive means no clear call, values can overlap the other calls; inactive means mostly above about 0.92. The list shows a part of the results.

Test: chemical genetic growth profiling, strain panel (AID 1159580);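 further: tested at 20 µM; growth read once vehicle control cultures reached saturation at 30 °C; 1 = growth at the plate median or of vehicle wells; lower values mean less growth of the strain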
Settings: growth OD

Measured: normalized growth

CCCCOc1cc(C(=O)NCCN(CC)CC)c2ccccc2n1
inactive: S. cerevisiae deletion strains, locus YJR075W, strain HOC1, hits give low values 0.999 | S. cerevisiae deletion strains, locus YKL009W, strain mrt4, hits give low values 1 | S. cerevisiae deletion strains, locus YKL068W, hits give low values 0.994 | S. cerevisiae deletion strains, locus YKL085W, strain MDH1 (second series), hits give low values 0.989 | S. cerevisiae deletion strains, locus YKL085W, strain MDH1, hits give low values 0.989 | S. cerevisiae deletion strains, locus YKL160W, strain elf1, hits give low values 0.964 | S. cerevisiae deletion strains, locus YKR001C, strain vps1, hits give low values 1.01 | S. cerevisiae deletion strains, locus YKR026C, strain gcn3, hits give low values 0.962 | S. cerevisiae deletion strains, locus YKR091W, strain srl3, hits give low values 0.973 | S. cerevisiae deletion strains, locus YLL001W, strain dnm1, hits give low values 0.939 | S. cerevisiae deletion strains, locus YLL026W, hits give low values 0.981 | S. cerevisiae deletion strains, locus YLL041C, strain sdh2, hits give low values 0.956 | S. cerevisiae deletion strains, locus YLR027C, strain aat2, hits give low values 0.97 | S. cerevisiae deletion strains, locus YLR039C, strain RIC1, hits give low values 1.13 | S. cerevisiae deletion strains, locus YLR058C, strain SHM2, hits give low values 1.01 | S. cerevisiae deletion strains, locus YLR102C, strain apc9, hits give low values 0.99 | S. cerevisiae deletion strains, locus YLR113W, strain HOG1, hits give low values 1.02 | S. cerevisiae deletion strains, locus YLR221C, strain rsa3, hits give low values 1.02 | S. cerevisiae deletion strains, locus YLR258W, strain gsy2, hits give low values 1 | S. cerevisiae deletion strains, locus YLR262C, strain YPT6 (second series), hits give low values 0.956 | S. cerevisiae deletion strains, locus YLR262C, strain YPT6, hits give low values 1.14 | S. cerevisiae deletion strains, locus YLR268W, strain sec22, hits give low values 1 | S. cerevisiae deletion strains, locus YLR320W, strain mms22, hits give low values 1.02 | S. cerevisiae deletion strains, locus YLR330W, strain CHS5, hits give low values 1.01 | S. cerevisiae deletion strains, locus YLR342W, strain FKS1 (second series), hits give low values 1.02 | S. cerevisiae deletion strains, locus YLR342W, strain FKS1, hits give low values 0.957 | S. cerevisiae deletion strains, locus YLR357W, strain rsc2, hits give low values 0.94 | S. cerevisiae deletion strains, locus YLR370C, strain arc18, hits give low values 0.971 | S. cerevisiae deletion strains, locus YLR371W, strain rom2, hits give low values 0.99 | S. cerevisiae deletion strains, locus YLR384C, strain iki3, hits give low values 0.959 | S. cerevisiae deletion strains, locus YLR418C, strain cdc73, hits give low values 0.984 | S. cerevisiae deletion strains, locus YML016C, strain PPZ1, hits give low values 1.01 | S. cerevisiae deletion strains, locus YML032C, strain rad52, hits give low values 0.989 | S. cerevisiae deletion strains, locus YML120C, strain ndi1, hits give low values 0.969 | S. cerevisiae deletion strains, locus YML124C, strain tub3, hits give low values 0.994 | S. cerevisiae deletion strains, locus YMR058W, strain fet3, hits give low values 0.968 | S. cerevisiae deletion strains, locus YMR078C, strain ctf18, hits give low values 0.991 | S. cerevisiae deletion strains, locus YMR125W, strain sto1, hits give low values 0.931 | S. cerevisiae deletion strains, locus YMR129W, hits give low values 0.982 | S. cerevisiae deletion strains, locus YMR205C, strain PFK2, hits give low values 0.972 | S. cerevisiae deletion strains, locus YMR223W, strain ubp8, hits give low values 0.987 | S. cerevisiae deletion strains, locus YMR231W, strain pep5, hits give low values 0.96 | S. cerevisiae deletion strains, locus YMR263W, strain SAP30, hits give low values 1 | S. cerevisiae deletion strains, locus YMR307W, strain GAS1, hits give low values 1.1 | S. cerevisiae deletion strains, locus YNL067W, strain RPL9B, hits give low values 0.995 | S. cerevisiae deletion strains, locus YNL071W, strain lat1, hits give low values 0.985 | S. cerevisiae deletion strains, locus YNL128W, strain TEP1, hits give low values 1 | S. cerevisiae deletion strains, locus YNL153C, strain GIM3, hits give low values 0.994 | S. cerevisiae deletion strains, locus YNL183C, strain NPR1, hits give low values 0.975 | S. cerevisiae deletion strains, locus YNL209W, strain ssb2, hits give low values 0.985 | S. cerevisiae deletion strains, locus YNL233W, strain BNI4, hits give low values 0.997 | S. cerevisiae deletion strains, locus YNL248C, strain rpa49, hits give low values 0.979 | S. cerevisiae deletion strains, locus YNL250W, strain rad50, hits give low values 0.996 | S. cerevisiae deletion strains, locus YNL271C, strain bni1, hits give low values 0.991 | S. cerevisiae deletion strains, locus YNL298W, strain CLA4, hits give low values 0.998 | S. cerevisiae deletion strains, locus YNL307C, strain MCK1, hits give low values 0.984 | S. cerevisiae deletion strains, locus YNL322C, strain KRE1 (second series), hits give low values 0.951 | S. cerevisiae deletion strains, locus YNL322C, strain KRE1, hits give low values 1 | S. cerevisiae deletion strains, locus YNR049C, strain mso1, hits give low values 0.967 | S. cerevisiae deletion strains, locus YNR052C, strain pop2, hits give low values 0.985 | S. cerevisiae deletion strains, locus YOL012C, strain htz1 0.896 | S. cerevisiae deletion strains, locus YOL147C, strain pex11, hits give low values 0.998 | S. cerevisiae deletion strains, locus YOR001W, strain rrp6, hits give low values 0.935 | S. cerevisiae deletion strains, locus YOR061W, strain CKA2, hits give low values 1.01 | S. cerevisiae deletion strains, locus YOR069W, strain VPS5, hits give low values 1 | S. cerevisiae deletion strains, locus YOR070C, strain gyp1, hits give low values 0.991 | S. cerevisiae deletion strains, locus YOR080W, strain dia2, hits give low values 0.962 | S. cerevisiae deletion strains, locus YOR083W, strain WHI5, hits give low values 0.967 | S. cerevisiae deletion strains, locus YOR106W, strain vam3, hits give low values 0.966 | S. cerevisiae deletion strains, locus YOR136W, strain idh2, hits give low values 0.998 | S. cerevisiae deletion strains, locus YOR144C, strain elg1, hits give low values 0.992 | S. cerevisiae deletion strains, locus YOR184W, strain ser1, hits give low values 0.995 | S. cerevisiae deletion strains, locus YOR231W, strain MKK1, hits give low values 1.03 | S. cerevisiae deletion strains, locus YOR265W, strain rbl2, hits give low values 0.976 | S. cerevisiae deletion strains, locus YOR270C, strain vph1, hits give low values 0.933 | S. cerevisiae deletion strains, locus YOR290C, strain snf2, hits give low values 0.977 | S. cerevisiae deletion strains, locus YOR316C, strain cot1, hits give low values 0.996 | S. cerevisiae deletion strains, locus YPL051W, strain arl3, hits give low values 0.989 | S. cerevisiae deletion strains, locus YPL055C, strain LGE1, hits give low values 1.02 | S. cerevisiae deletion strains, locus YPL078C, strain atp4, hits give low values 0.936 | S. cerevisiae deletion strains, locus YPL106C, strain sse1, hits give low values 0.921 | S. cerevisiae deletion strains, locus YPL240C, strain hsp82, hits give low values 0.962 | S. cerevisiae deletion strains, locus YPL256C, strain CLN2, hits give low values 1.01 | S. cerevisiae deletion strains, locus YPR119W, strain clb2, hits give low values 0.994 | S. cerevisiae deletion strains, locus YPR141C, strain kar3, hits give low values 1 | S. cerevisiae deletion strains, locus YPR163C, strain tif3, hits give low values 1 | S. cerevisiae deletion strains, locus YPR167C, strain met16, hits give low values 0.986 | S. cerevisiae deletion strains, strain wtn01, hits give low values 1.02 | S. cerevisiae strains, strain wild type, hits give low values 1
